Holding throughout (assay): NCI-60 one-dose screen, 48 h (100 = growth as untreated, 0 = no growth, -100 = all killed)
The subject of assay [1] is HCT-15 colon. Particulars: 10 µM unless noted.
Assay [2] deals with HT29 colon. Particulars: 10 µM unless noted.
Assay [3] relates to SNB-75 CNS. Conditions: 10 µM unless noted.
Assay [4] concerns SNB-19 CNS. Conditions: 10 µM unless noted.
For assay [5], the system named is U251 CNS. Particulars: 10 µM unless noted.
The subject of assay [6] is PC-3 prostate. Particulars: 10 µM unless noted.
The subject of assay [7] is SK-MEL-5 melanoma. Conditions: 10 µM unless noted.
Assay [8] relates to UACC-62 melanoma. Conditions: 10 µM unless noted.
In assay [9] the test system is LOX IMVI melanoma. Particulars: 10 µM.
The test system of assay [10] is SK-MEL-28 melanoma. Particulars: 10 µM unless noted.

The values below come from PubChem BioAssay (NCI).

Compounds without any hit were thinned out: in the full panel of roughly 83,000, 20% have a hit.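 Note: values are percent growth. 100 is the growth of untreated cells, values between 100 and 0 indicate rising inhibition; between -100 and 0 indicates cell death.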 A number with no mark means an inactive call. The source made the active and inactive calls. The calls were made as follows: active = growth percent below 10; inactive = the rest.

As to `COC(=O)Cc1cc(COC(C)=O)ccc1C`, the growth in assay [1] was 106%; in assay [2], 96.6%; in assay [3] it was 97.8%; in assay [4] it was 113%; in assay [5], 109%; in assay [6], 92.6%. Further, the growth in [7] was 110%; in assay [8] it was 104%; in assay [9], 108%; in [10] it was 113%.

Turning to `CCCCN(C=S)CCCC`, the growth in assay [1] is 98.1%; in assay [2], 102%; in assay [3], 87.4%; in assay [4], 94.3%; in [5], 90.3%; in assay [6], 91.5%. In addition, the growth in [7] is 101%; in [8] it was 96.4%; in assay [9] it was 106%; in [10] it was 96.2%.

Regarding `CC(=O)/C(C)=N\OC(=O)Nc1ccccc1`, the growth in [1] was 103%; in [2] it was 99.4%; in [3] it was 82.7%; in assay [4], 98%; in assay [5], 93%; in [6], 97.5%. Further, the growth in assay [7] is 99.1%; in [8], 107%; in assay [9], 94.6%; in [10] it was 112%.

With `Cc1ccc2nc(-c3ccc(N=Cc4ccccc4O)cc3)sc2c1`, the growth is 80.1% in assay [1]; 93.4% in assay [2]; 47.4% in assay [3]; 92.3% in assay [4]; 91.6% in assay [5]; 85.4% in [6]. For the same compound, the growth was 109% in assay [7], 84.7% in assay [8], 86.9% in assay [9] and 110% in assay [10].

As for `CCCCOC(=O)c1ccc(NC(=O)CCl)cc1`, the growth was 14.9% in [1]; 12.8% in assay [2]; 68.9% in assay [3]; 62.6% in assay [4]; 4.55% (active) in assay [5]; 51.7% in assay [6]. The growth in assay [7] is 58.7%; in assay [8] it was 52.9%; in assay [9], -43.4% (active); in assay [10], 102%.

Turning to `Oc1ccc(CCC2CCNc3ccccc32)cc1` (centres undefined), the growth in assay [1] was 83.2%; in assay [2], 93.7%; in assay [3] it was 76.6%; in assay [4] it was 87.2%; in assay [5], 71.5%; in assay [6], 60.7%. The growth was 58% in assay [7], 72% in assay [8], 81.1% in assay [9] and 94.4% in [10].

`COc1ccc2c(c1)Nc1ccccc1S2`: the growth in assay [1] was 104%; in [2], 104%; in assay [3], 108%; in assay [4] it was 110%; in assay [5], 97.2%; in [6] it was 97.9%. The growth in assay [7] is 101%; in assay [8] it was 96.2%; in assay [9], 113%; in assay [10], 114%.

Take `CCNc1ccc2ccccc2c1N=Nc1ccc(N=Nc2ccccc2)cc1`: the growth in assay [1] is 104%; in assay [2], 112%; in [3], 100%; in [4] it was 112%; in assay [5], 109%; in assay [6], 87.1%. For the same compound, the growth in assay [7] was 87.5%; in [8] it was 72.6%; in assay [9] it was 93.1%; in assay [10] it was 120%.

For `Cc1cc(NC(=O)c2ccccc2)c(Cl)cc1N`, the growth was 100% in assay [1]; 102% in assay [2]; 100% in assay [3]; 93.9% in [4]; 102% in [5]; 108% in assay [6]. The growth in assay [7] was 97.5%; in assay [8], 89.8%; in assay [9], 97.6%; in [10], 124%.

`O=C(N/N=C\c1ccc(Cl)cc1Cl)c1ccncc1`: the growth was 102% in assay [1]; 90.1% in [2]; 77.4% in assay [3]; 92.8% in assay [4]; 92.7% in assay [5]; 94% in assay [6]. Further, the growth is 98.9% in assay [7], 106% in [8], 85.4% in assay [9] and 103% in assay [10].

For `CC(=O)NNC(=S)/N=C\C(C(=O)c1ccccc1)=C(/O)c1ccccc1`, the growth is 98.7% in [1]; 93.8% in [2]; 86.3% in assay [3]; 105% in assay [4]; 99.5% in assay [5]; 93% in assay [6]. Further, the growth in assay [7] was 101%; in assay [8], 101%; in assay [9] it was 94%; in assay [10] it was 106%.

Regarding `COc1ccc(-c2csc(NC(=O)Nc3nc(-c4ccc(OC)cc4)cs3)n2)cc1`, the growth is 86.5% in assay [1]; 104% in assay [2]; 99.2% in [3]; 96.6% in assay [4]; 79.5% in assay [5]; 67.4% in assay [6]. Besides, the growth in assay [7] is 29.3%; in [8], 81.3%; in assay [9] it was 83.6%; in assay [10] it was 99%.

On to `Cc1ccc(O)c(N)c1`, for which the growth was 106% in assay [1]; 112% in [2]; 87.7% in assay [3]; 101% in assay [4]; 103% in [5]; 94.7% in assay [6]. Besides, the growth in assay [7] is 103%; in assay [8] it was 81.5%; in assay [9], 105%; in assay [10], 122%.

Consider `Nc1cccc2cccc(O)c12`, for which the growth in [1] is 83%; in assay [2], 107%; in [3] it was 78.5%; in assay [4], 98.7%; in [5], 70.5%; in [6], 69.6%. In addition, the growth is 86.9% in [7], 86.4% in assay [8], 85.1% in assay [9] and 111% in assay [10].

For the compound `COc1nc2ccccc2s1`, the growth in [1] was 98%; in assay [2] it was 102%; in [3], 81%; in [4], 110%; in assay [5], 108%; in [6], 89.1%. For the same compound, the growth in assay [7] is 97.5%; in assay [8] it was 103%; in assay [10] it was 100%.
